# Results taken from the supplement of paper PMC10646978.
# ± gives the standard deviation.
# Legend:
# Conditions in all cases: modulator concentration 10 µM
# [1] = test system: RAW-Dual (murine macrophage reporter line); assay: NF-kB reporter (SEAP) activity fold change vs agonist alone; higher = enhanced NF-kB activity
# Summary of the method: (§1)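 Compound reached 10 μM final in each well by pin transfer, onto RAW-Dual murine macrophage reporter cells seeded at 50 000 per well in 384-well plates. After 1 hour at 37 °C, the cells were stimulated overnight with a PRR agonist. SEAP in the supernatant was read with QUANTI-Blue at 620 nm absorbance for NF-κB, and Lucia luciferase was read with QUANTI-Luc luminescence for IRF. Each signal was turned into fold change against the mean agonist-only control on the same plate, and two replicate plates were averaged with propagated errors.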
# [2] = test system: RAW-Dual (murine macrophage reporter line); assay: IRF reporter (Lucia luciferase) activity fold change vs agonist alone; higher = enhanced IRF activity
# Summary of the method: as §1
# [3] = test system: RAW-Dual (murine macrophage reporter line); assay: viability score (confluency relative to resting cells, overnight) (fraction); higher = more viable, active = viable (0.7 or more)
# Summary of the method: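 In 384-well plates, RAW-Dual macrophages received compound at a final 10 μM overnight. Two confluency masks were then made with IncuCyte software from IncuCyte images of all imaged wells. The viability score is defined as confluency relative to resting cells. Passing the cutoff required both masks to lie above 70% of resting cells.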
# [4] = agonist: CpG ODN 1826 0.5 ug/mL
Compound,"NF-kB reporter [1, 4]",NF-kB reporter ([1]; agonist: LPS 0.1 ug/mL),NF-kB reporter ([1]; agonist: MPLA […]),IRF reporter ([2]; agonist: 3'3'-cGAMP 10 ug/mL),IRF reporter ([2]; agonist: LPS 0.1 ug/mL),IRF reporter ([2]; agonist: MPLA […]),viability score [3]
CN1CCN(CCCN2c3ccccc3Sc3ccc(S(=O)(=O)N(C)C)cc32)CC1 [Prestw-149],0.413 ± 0.053,0.958 ± 0.052,1.82 ± 0.044,0.936 ± 0.051,0.851 ± 0.078,1.55 ± 0.16,0.149 (inactive)
COc1ccc(OC)c(Nc2nc(-c3c(C)nc4sccn34)cs2)c1,0.853 ± 0.073,0.961 ± 0.1,1.21 ± 0.13,0.925 ± 0.046,1.43 ± 0.094,1.75 ± 0.15,1.01 (active)
CCCC(=O)OCOC(=O)C1=C(C)NC(C)=C(C(=O)OC)C1c1cccc(Cl)c1Cl (stereo not drawn),0.752 ± 0.068,0.888 ± 0.064,1.07 ± 0.11,0.995 ± 0.048,1.18 ± 0.14,1.16 ± 0.16,1 (active)
Cc1ccc(C(=O)C(C)CN2CCCCC2)cc1.Cl (stereo not drawn),0.981 ± 0.13,1.05 ± 0.14,0.908 ± 0.052,0.895 ± 0.032,1.27 ± 0.41,1.43 ± 0.15,0.956 (active)
CCOC(=O)C1CCCN(S(=O)(=O)Cc2ccccc2)C1 (stereo not drawn),0.766 ± 0.067,0.879 ± 0.043,1.02 ± 0.089,0.814 ± 0.04,1.42 ± 0.096,1.53 ± 0.14,1.01 (active)
CCN(CC)CCOC(=O)C(c1ccccc1)c1ccccc1 [Prestw-75],0.712 ± 0.11,1.14 ± 0.14,1.91 ± 0.9,1.2 ± 0.038,0.922 ± 0.09,1.09 ± 0.12,0.91 (active)
O=S(=O)(Cc1ccccc1)Nc1ccccn1,0.951 ± 0.054,1.03 ± 0.084,0.893 ± 0.067,0.961 ± 0.032,1.49 ± 0.13,1.27 ± 0.15,1 (active)
CCCCC1=NC2(CCCC2)C(=O)N1Cc1ccc(-c2ccccc2-c2nn[nH]n2)cc1,1.05 ± 0.079,0.951 ± 0.08,0.978 ± 0.026,0.948 ± 0.052,1.01 ± 0.15,0.945 ± 0.18,1 (active)
CCCCc1oc2ccccc2c1C(=O)c1cc(I)c(OCCN(CC)CC)c(I)c1.Cl,0.471 ± 0.038,0.988 ± 0.12,1.83 ± 0.34,0.55 ± 0.033,1.6 ± 0.12,1.77 ± 0.15,1 (active)
CC(C)CSc1nnc2c(n1)[nH]c1ccccc12,1.06 ± 0.083,1.01 ± 0.072,0.967 ± 0.039,0.955 ± 0.2,1.05 ± 0.047,0.885 ± 0.14,0.998 (active)
Cc1ccc(Sc2c(C)nn(-c3ccccc3)c2OC(=O)C(C)(C)C)cc1,0.74 ± 0.07,0.87 ± 0.075,0.928 ± 0.12,0.557 ± 0.031,1.08 ± 0.1,1.03 ± 0.19,0.963 (active)
CCc1nc2ccc(C(=O)NC3CCC(n4cccn4)CC3)cc2s1 (stereo not drawn),1.02 ± 0.098,1.04 ± 0.082,1.03 ± 0.054,0.959 ± 0.047,0.964 ± 0.045,0.925 ± 0.14,1 (active)
O=C(NN=Cc1c(Br)sc2ccccc12)c1cccc(Cl)c1,0.972 ± 0.082,0.88 ± 0.17,1.18 ± 0.056,0.738 ± 0.12,0.952 ± 0.045,1.49 ± 0.1,0.887 (active)
COCCOC(=O)C1=C(C)NC(=O)NC1c1cc(OC)c(OC)c(OC)c1 (stereo not drawn),0.937 ± 0.064,1.02 ± 0.062,0.913 ± 0.069,0.956 ± 0.032,1.2 ± 0.15,1.08 ± 0.14,0.995 (active)
O=C1CCC(=O)N1C1CC2CCC(C1)N2C(=O)c1cnccn1 (stereo not drawn),0.892 ± 0.056,0.903 ± 0.081,1.06 ± 0.057,1.03 ± 0.053,1.22 ± 0.19,1.31 ± 0.41,0.954 (active)
O=C(Nc1cc(N2CCN(Cc3ccccc3)CC2)ncn1)c1ccc2ccccc2n1,0.528 ± 0.04,0.984 ± 0.077,0.846 ± 0.036,0.94 ± 0.049,1.07 ± 0.067,1.24 ± 0.23,1.01 (active)
Cc1ccc(OCC(O)CN2CCCCC2)c(C)c1.Cl (stereo not drawn),0.868 ± 0.15,1.05 ± 0.12,1.01 ± 0.15,0.857 ± 0.056,1.21 ± 0.12,1.28 ± 0.2,0.809 (active)
CCOC(=O)c1ncn2c1CN(C)C(=O)c1cc(F)ccc1-2,1.26 ± 0.22,1.03 ± 0.28,0.975 ± 0.058,0.912 ± 0.029,1.2 ± 0.27,1.16 ± 0.088,0.995 (active)
Cc1ccc(S(=O)(=O)n2nc(C)c(C)c2C)cc1C,0.929 ± 0.047,1.11 ± 0.11,1.05 ± 0.068,1.07 ± 0.068,1.2 ± 0.16,1.26 ± 0.34,1.01 (active)
COc1ccc2oc(=O)c(-c3csc(NC(=O)C=CC(=O)O)n3)cc2c1,1.09 ± 0.099,0.895 ± 0.086,0.985 ± 0.027,0.353 ± 0.017,0.938 ± 0.11,0.844 ± 0.13,0.959 (active)
COc1ccc(Cl)cc1C(=O)Nc1cc(C(F)(F)F)cc(C(F)(F)F)c1,1.03 ± 0.082,1.01 ± 0.059,0.962 ± 0.086,0.966 ± 0.024,1.54 ± 0.26,1.19 ± 0.23,1.01 (active)
Cc1noc(C)c1CCC(=O)N1CCCC(c2nnc(C(F)(F)F)o2)C1 (stereo not drawn),0.991 ± 0.12,1.06 ± 0.087,0.923 ± 0.042,0.988 ± 0.082,1.12 ± 0.1,1.02 ± 0.077,1.01 (active)
COc1cc(NC(=O)COc2cc(C)c(Cl)c(C)c2)cc(OC)c1,1.02 ± 0.18,0.954 ± 0.078,0.854 ± 0.098,0.93 ± 0.025,1.06 ± 0.12,1.04 ± 0.12,1 (active)
CCS(=O)(=O)N1CCN(c2ccc(Nc3ncc(C(N)=O)c(NC4CC4)n3)cc2)CC1.Cl,1.08 ± 0.046,0.355 ± 0.033,0.622 ± 0.042,0.0973 ± 0.0051,0.301 ± 0.072,0.324 ± 0.081,0.899 (active)
